Bioassay records: PubChem BioAssay, National Center for Advancing Translational Sciences (NCATS)
Only some compounds are listed: those with a hit (about 2.4% of all), similar ones and a draw of the others.
D2 PAM-1 – positive allosteric modulators of human D2 dopamine receptor; P14416; DiscoveRx D2 beta-arrestin cells, luminescence, 90 min; 100% = 57 uM dopamine signal; 0.23% of 360,000 active; potentiation, % (test concentration not listed); AID 624464; in the data active means potentiation above about 50%; inconclusive means mostly about 30% to 49%
Target sequence (P14416 whole entry, looked up): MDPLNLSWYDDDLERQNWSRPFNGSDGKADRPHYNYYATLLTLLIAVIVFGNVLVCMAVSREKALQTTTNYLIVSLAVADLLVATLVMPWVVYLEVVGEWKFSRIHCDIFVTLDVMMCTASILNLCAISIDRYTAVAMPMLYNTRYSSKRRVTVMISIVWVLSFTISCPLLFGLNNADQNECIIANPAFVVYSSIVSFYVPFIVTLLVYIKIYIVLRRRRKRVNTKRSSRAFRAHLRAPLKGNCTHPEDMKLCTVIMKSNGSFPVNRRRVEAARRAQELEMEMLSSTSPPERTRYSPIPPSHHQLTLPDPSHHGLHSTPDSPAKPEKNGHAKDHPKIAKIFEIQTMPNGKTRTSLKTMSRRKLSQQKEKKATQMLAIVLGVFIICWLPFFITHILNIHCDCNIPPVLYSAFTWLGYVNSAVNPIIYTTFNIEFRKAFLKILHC
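PathHunter D2 cells, attached overnight at 37 deg C, received compound in DMSO plus dopamine at EC20 (50 nM final) for 90 min at 37 deg C. Beta-arrestin recruitment was read as luminescence after 1 h with detection reagent at ambient temperature.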
D2 PAM-2 – D2 dopamine receptor (human) potentiation | 0.34% of 340,000 active | AID 485347 | potentiation, % at 10 µM | HEK293 T-REx D2, calcium flux, EC20 dopamine potentiation;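 active means potentiation over 3 SD above the plate norm, cut at about 30% in these data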
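Tetracycline-induced HEK293 T-REx cells force-coupled to calcium signalling expressed D2; compounds were pin-added after a 10 s baseline, read kinetically 180 s, then an EC20 dopamine challenge followed with a further 180 s calcium read.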
D2 antag – antagonizes the human D2 dopamine receptor; HEK293 TREx D2 cells, calcium flux, dopamine EC80; inhibition, % at 10 µM; AID 485344; 2% of 340,000 active; P14416; in the data active means inhibition above about 30%; inactive means below that, where a call was filed
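Tetracycline-induced HEK293 TREx cells expressing D2 receptor forced-coupled to calcium signalling, loaded with no-wash calcium dye. Compounds added and calcium flux read 180 s, then dopamine added at EC80 and read a further 180 s.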
D2 ag-1 – human D2 receptor agonism in beta-arrestin assay; 0.084% of 360,000 active; AID 624465; P14416; activation, % (test concentration not listed); DiscoveRx PathHunter D2 beta-arrestin, luminescence, 90 min; 100% = 57 uM dopamine signal; in the data active means activation above about 40%; inconclusive means between about 15% and that limit
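DiscoveRx PathHunter D2 beta-arrestin cells (2,100/well) attached overnight, then compound-stimulated 90 min at 37 C in HBSS/10 mM HEPES/0.1% Tween-20 buffer; beta-galactosidase complementation read by luminescence after 1 h at ambient temperature. Dopamine 57 uM final (EC100) as control.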
D2 ag-2 – D2 dopamine receptor (human) agonism; P14416; HEK293 T-REx D2 cells, calcium flux agonist mode; activation, % at 2 µM; 0.53% of 340,000 active; AID 485358;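 active means activation over 3 SD above normal in the single-dose calcium agonist read, cut at about 30% in these data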
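Agonism is scored from calcium flux in a force-coupled, inducible HEK293 cell line expressing D2, read kinetically for 180 s after compound addition against dopamine controls.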
Large screens that a line does not name were inactive.

COc1ccc(-c2noc(-c3ccc(N4CCCC4)c([N+](=O)[O-])c3)n2)cc1	none (no result: D2 PAM-1, D2 antag, D2 ag-1)
O=C(C1CC1)N(Cc1ccco1)c1nc(-c2ccccc2)cs1	D2 PAM-2 30
COc1ccccc1N1CCN(CCC(=O)Nc2cccc(F)c2)CC1	none (no result: D2 antag)
CCOc1ccc(C(=O)N2CCN(C(=O)c3ccco3)CC2)cc1OCC	none
CCCCN(C)CCCNC(=O)Cn1ncc2c3ccccc3n(Cc3cccc(Cl)c3)c2c1=O	none (no result: D2 PAM-1, D2 antag, D2 ag-1)
Cc1ccc(CN2CCC(NC(=O)c3ccccc3)CC2)cc1	D2 antag 89.7
Cc1ccc(N2CC(NC(=O)c3cc4ccccc4o3)CC2=O)cc1C (stereo not drawn)	none (no result: D2 PAM-1, D2 antag, D2 ag-1)
CCOC(=O)c1nccnc1C(=O)Nc1ccc(C(F)(F)F)cc1	none
COCCn1cnc2c1c(=O)n(Cc1ccccc1C#N)c(=O)n2Cc1ccccc1	D2 PAM-2 36.2
CC(C)(C)c1cc(NC(=O)COC(=O)c2ccc3c(=O)n4c(nc3c2)CCC4)n(-c2ccccc2)n1	D2 PAM-2 46.3
Cc1nn(CC(=O)N2CCN(c3ccccc3F)CC2)c(=O)c2cccn12	none (no result: D2 PAM-1, D2 antag, D2 ag-1)
CCOC(=O)c1c(S(=O)(=O)N2CCCC(C(=O)Nc3cccc(CC)c3)C2)c(C)n(CC)c1C (stereo not drawn)	none (no result: D2 PAM-1, D2 antag, D2 ag-1)
CCc1nn(C(C)C(=O)NCCN2CCN(c3cccc(C)c3C)CC2)c(=O)c2cc3occc3n12 (stereo not drawn)	D2 antag 52
COc1ccccc1N1CCN(C2CCCN(Cc3ccc(Cl)cc3)C2)CC1 (stereo not drawn)	D2 antag 37.1
O=C(NCCc1ccc(O)c(O)c1)C1COc2ccccc2O1 (stereo not drawn)	D2 ag-1 41
CCOc1ccc(C2C(=O)N(C3CCCCCC3)CC(=O)N2CCC2=CCCCC2)cc1OC (stereo not drawn)	none (no result: D2 PAM-1, D2 antag, D2 ag-1)
COc1cc2c(cc1O)C(Cc1ccc(O)cc1)NCC2 (stereo not drawn)	D2 antag 74.1
CCCCNC(=O)c1nc(C2CCN(S(=O)(=O)c3ccc(F)c(F)c3)CC2)oc1-c1ccccc1	none (no result: D2 PAM-2, D2 antag, D2 ag-2)
COc1ccccc1N=c1oc2cc(O)ccc2cc1C(=O)NCC1CCCO1 (stereo not drawn)	D2 antag 36
O=C(c1cccnc1)N1CCN(Cc2ccc3c(c2)OCO3)CC1	none
Cc1cc(C)cc(C(=O)O/N=C(\N)c2ccc(Br)cc2)c1	D2 PAM-1 64.4, D2 antag 35.2, D2 ag-1 inconclusive
c1csc(-c2nnc(NC3CCCCC3)c3ccccc23)c1	D2 antag 43.2
COc1ccc2c(c1)C(=O)N(c1ccccc1)C(=O)C2	D2 PAM-2 31
CCOC(=O)c1ccc(NC(=O)CSc2nnc(C3CC3)n2C)cc1	none
Cc1cnc(C(=O)Nc2ccc(S(=O)(=O)N(C(C)C)C(C)C)cc2)cn1	none
COC(=O)c1[nH]c2cc(C)ccc2c1NC(=O)CN1CCOCC1	none
COc1ccc(/C=C/c2nc3ccccc3c(=O)n2-c2cccc(C(F)(F)F)c2)cc1	none (no result: D2 PAM-1, D2 antag, D2 ag-1)
Cc1ccc(CN2CCN(C3CCN(C(=O)OC(C)(C)C)CC3)C(=O)C2=O)cc1	none (no result: D2 PAM-1, D2 antag, D2 ag-1)
O=C(CN1CCN(c2ccccc2O)CC1)Nc1ccc2c(c1)CCC2	D2 antag 67
Cc1ccc(CN2CCN(/N=C/c3cccs3)CC2)cc1	D2 antag 34
O=C(CCN1CCOCC1)N/N=C/c1cc(Br)cc(Br)c1O	D2 antag 35.6
COc1ccc(CC(C)N2CCN(c3cccc(C(F)(F)F)c3)CC2)cc1OC (stereo not drawn)	D2 antag 74
COc1ccc(N2CCN(C(=O)CSc3nnnn3C3CC3)CC2)cc1	D2 antag 32
Cc1cccc(C)c1NC(=O)Cn1c(=O)cc(C)c2c(C)nn(-c3cccc(Cl)c3C)c21	none (no result: D2 PAM-1, D2 antag, D2 ag-1)
C=CCC(NCc1ccccc1)c1ccco1 (stereo not drawn)	D2 PAM-2 40.7
CCS(=O)(=O)Nc1cccc(C2=NN(S(=O)(=O)c3ccc(F)cc3)C(c3cccs3)C2)c1 (stereo not drawn)	none
N#Cc1ccc(Sc2ccccn2)c([N+](=O)[O-])c1	D2 antag 38
Brc1cnc(N2CCCC2)nc1N1CCOCC1	D2 antag 35
O=C(N/N=C/c1cccc([N+](=O)[O-])c1)c1ccc(Br)cc1	none
CCC1CCCCN1C(=O)COc1cc(=O)n(C)c2ccccc12 (stereo not drawn)	none
COC(=O)C(C)Sc1nnc(SC(C)C(=O)OC)s1 (stereo not drawn)	D2 antag 40
Cc1ccc(/C=C/c2ccc(=O)n(Cc3ccc(Cl)cc3Cl)n2)cc1	D2 PAM-2 36.0
CCCc1nnc(SCC(=O)N(CC)CC)n1CC1CCCO1 (stereo not drawn)	none
COc1ccccc1OCCNC(=O)C1CCN(C(C)=O)CC1	D2 PAM-2 30.6
Cc1ccc(NC(=O)c2cccc(S(C)(=O)=O)c2)cc1	none
COc1ccc(C2=NS(=O)(=O)N(C)C(C(=O)Nc3ccc(OC)c(OC)c3)=C2)cc1	D2 antag 56
Cc1cc2nc(/C(C#N)=C/c3ccncc3)[nH]c2cc1C	D2 antag 36
CCOC(=O)CN1C(=O)C(O)(CC(=O)c2cc(OC)ccc2OC)c2ccccc21 (stereo not drawn)	none (no result: D2 PAM-1, D2 antag, D2 ag-1)
COc1ccc(OC)c(NC(=O)c2ccc(CN3CCc4ccccc4C3)cc2)c1	D2 antag 41
COc1ccc([C@@H](NC(=O)OC(C)(C)C)C(=O)OC(C)(C)C)cc1	none
COc1ccc(-n2c(C)cc(C(=O)Cn3nc(C(=O)O)c4ccccc4c3=O)c2C)cc1	none
COc1cc2ccnc(Cc3cccc(OC)c3OC)c2cc1OC	D2 PAM-1 55.3
CCOC(=O)N1CCN(Cc2ccccn2)CC1	D2 PAM-2 44.2
c1ccc(CNc2ccccn2)cc1	none
CC1(C)CC(=O)C2=C(C1)N(c1ccccc1)C(=O)C2(O)C(F)(F)F (stereo not drawn)	D2 antag 36
N#CCOC(=O)C1CCN(S(=O)(=O)c2ccc3c(c2)OCCO3)CC1	D2 PAM-2 34
COc1ccc(C(=O)O/N=C(\N)c2cccc(C)c2)cc1OC	D2 ag-1 inconclusive
CCC(C)(C)NC(=O)CN(C(=O)CCC(=O)Nc1nccs1)c1ccccc1C	D2 antag 39.0
CCn1cc(C(=O)OCc2ccccc2)c(=O)c2ccc(C)nc21	none
CC(NCC(O)c1ccc([N+](=O)[O-])cc1)C12CC3CC(CC(C3)C1)C2 (stereo not drawn)	D2 antag 38
Cc1ccc(-c2noc(-c3nnn(CC(=O)Nc4ccc(C)c(Cl)c4)c3N)n2)cc1	none (no result: D2 PAM-1, D2 antag, D2 ag-1)
Cc1cccc(C(=O)NC(=S)NCc2ccccc2)c1	none (no result: D2 PAM-2, D2 antag, D2 ag-2)
CCOC(=O)C1(C)CCN1C(=O)c1cccc(Cl)c1 (stereo not drawn)	D2 ag-1 42 (no result: D2 PAM-2, D2 antag, D2 ag-2)
Cc1cc(OCCN2CCCCCC2)ccc1[N+](=O)[O-]	D2 antag 33.9
COc1ccc2nc(SCC(=O)N3CCNC3=O)[nH]c2c1	D2 antag 44
